TDP-43 yeast inh: rescues yeast growth from TDP-43 toxicity. TDP-43 expressing yeast growth rescue, BacTiter-Glo, 24 h. Potency, µM (highest dose often 46.1 µM), hits mostly activators. 410,000 compounds, 1.8% hits; note: nearly all actives have a fitted effect of over 50% in size
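Galactose-induced TDP-43 yeast, OD600=0.02, compound pinned; 24 hr, 30 deg C; BacTiter-Glo luminescence for growth. Inhibitors of TDP-43 toxicity read as activators.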
Abeta rescue: compounds reversing amyloid beta toxicity in yeast; yeast expressing A-beta42, growth rescue, OD600, 48 h; response scale: 0% DMSO, 100% iron-clioquinol control; Potency, µM (top dose mostly 46.1 µM), most hits filed as activators; 410,000 compounds, 0.063% hits; AID 1347071; note: nearly all actives have a fitted effect of over 55% in size
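Yeast A-beta toxicity model in growth medium with pinned compounds, 48 h at 30 C; growth read as absorbance at 600 nm. Normalized to FeCl3/clioquinol equimolar mix (positive) and DMSO (negative).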
LDHA block: LDHA (human) enzyme inhibition; activity change, % (values are at about 110 or 230 µM); AID 1347041; purified LDHA, NADH/diaphorase-resazurin fluorescence; active compounds read low; 480,000 compounds, 0.15% hits; in the data active = activity change below about -30%; inconclusive = mostly about -25% to -30%
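Human LDH5 (2 nM) was incubated with 0.06 mM NADH and 0.2 mM pyruvate for 5 min at room temperature in Tris pH 7.4. Remaining NADH was coupled through diaphorase/resazurin, and resorufin fluorescence was read at 0 and 20 min.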
FUS suppressor: suppressors of FUS proteinopathy in yeast | 390,000 compounds, 0.24% hits | AID 1347120 | Potency, µM (series often up to 76.6 µM), usual class: activators | S. cerevisiae FUS-expressing, growth rescue, OD600, 24 h; note: nearly all actives have a fitted effect of over 55% in size
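Read-out: OD at 600 nm after 24hr at 30C, reporting rescue of FUS-induced yeast toxicity. Cells at OD 0.005 in galactose (2%) minimal medium; compounds tested in a dilution series; CP55940 titration from 92uM final as control.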
mIDH1 inhibitor: blocks human mutant IDH1 R132H enzyme | O75874 | IDH1-R132H enzyme, NADPH consumption, diaphorase/resazurin fluorescence | Potency, µM (series often up to 76.6 µM), hits mostly inhibitors | 390,000 compounds, 0.093% hits | AID 602179; note: nearly all actives have a fitted effect of over 65% in size
Target sequence (O75874 whole entry R132H, stated change not applied): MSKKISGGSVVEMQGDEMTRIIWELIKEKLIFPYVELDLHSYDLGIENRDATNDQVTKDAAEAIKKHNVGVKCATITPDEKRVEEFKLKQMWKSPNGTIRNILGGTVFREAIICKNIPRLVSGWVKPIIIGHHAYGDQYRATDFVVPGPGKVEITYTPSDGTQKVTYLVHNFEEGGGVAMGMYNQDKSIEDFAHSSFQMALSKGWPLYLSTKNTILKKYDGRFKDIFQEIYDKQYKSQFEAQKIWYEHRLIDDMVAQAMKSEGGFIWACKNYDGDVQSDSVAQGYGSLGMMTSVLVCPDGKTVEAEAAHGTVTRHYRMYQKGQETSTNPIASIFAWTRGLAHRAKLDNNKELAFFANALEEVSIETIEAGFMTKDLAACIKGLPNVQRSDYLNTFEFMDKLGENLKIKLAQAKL
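IDH1-R132H (0.5 ug/mL) preincubated 30 min with compound, then NADPH (0.016 mM) and alpha-KG (2 mM) added; 80 min at RT, pH 7.5. Remaining NADPH coupled via diaphorase/resazurin to fluorescence (540/590 nm); concentration-response curves normalized to no-enzyme control.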
aSyn yeast inh: inhibitors of alpha-synuclein toxicity in yeast | 370,000 compounds, 0.14% hits | Potency, µM (titrated, usually from 46.1 µM), actives largely listed as activators | Yeast expressing alpha-synuclein, growth rescue, BacTiter-Glo, 24 h; note: nearly all actives have a fitted effect of over 65% in size
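Screening used galactose-induced yeast with toxic alpha-synuclein levels, exposed to compound for 24 hr at 30 deg C. Cell growth, read with BacTiter-Glo luminescence, gave the measured signal.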
Numbers stand for hits; - = inactive; ? = inconclusive; . = no result shown; ! = a repeat was not active; [ ] = remark or other dose. A selection: hits, their analogues and other compounds. The true share with any hit is near 2%. Unless noted, calls come from the whole dose curve; as a rule, active = well fitted curve in the direction sought with a large enough effect; inconclusive = small, poorly fitted or top-dose-only effect, or another doubt; inactive = no such curve, though single readings can be large; an effect the other way counts as inactive or inconclusive.

SMILES	TDP-43 yeast inh	Abeta rescue	LDHA block	FUS suppressor	mIDH1 inhibitor	aSyn yeast inh
O=C/C=C/c1ccc([N+](=O)[O-])cc1	.	.	-	.	.	.
COc1ccc(C2C(C#N)=C(N)N(N(C)C)C3=C2C(=O)CC(C)(C)C3)cc1 (configuration not stated)	-	-	-	-	-	-
Cc1ccc(C23CC4CC(CC(CN)(C4)C2)C3)cc1	-	-	-	-	-	-
C=C1C2(C(=O)Nc3nccs3)CCC(C2)C1(C)C (configuration not stated)	13µM	?	-	-	-	-
COc1cccc2sc(NC(=O)c3ccc4c(c3)OCCO4)nc12	-	-	-	-	-	.
CCc1ccc2oc(-c3cc(NC(=O)c4cc(OC)c(OC)c(OC)c4)ccc3O)nc2c1	?	-	-	-	-	.
O=C(O)CCC(=O)c1ccc(Br)cc1	.	.	-	.	.	.
CCOc1ccccc1NC(=O)COC(=O)c1cn(CC)c2nc(C)ccc2c1=O	35µM	-	-	-	-	.
COc1cccc(-c2nc(NC(C)C)c3ccccc3n2)c1O	20µM	-	-	-	-	-
CCCCN(C)Cc1ccc(OCc2ccccc2)c(OC)c1	.	.	-	.	.	.
COc1ccc(N)cc1OC1CCCC1	.	.	-	.	.	.
CCCCS(=O)(=O)c1oc(-c2cccs2)nc1S(=O)(=O)c1ccc(F)cc1	22.4µM	-	-	-	-	.
CC(=O)Oc1ccc2cc(-c3ccccc3)c(=O)oc2c1	?	-	-31!	-	-	-
ClC(Cl)(Cl)C1=NC(C(Cl)(Cl)Cl)N=C(c2ccccc2)N1 (configuration not stated)	.	.	-	.	.	.
N#C/C(=C/c1ccccc1OC(F)F)C(=O)Nc1cccc(C(F)(F)F)c1	.	.	-	.	.	.
Cc1ccc(CN=c2c([N+](=O)[O-])nn(-c3cccc(C)c3)n2O)cc1	16µM	-	-	-	-	-
COC(=O)C1=C(C)OC(N)=C(C#N)C1c1ccc(-c2ccccc2)cc1 (configuration not stated)	.	.	-	.	.	.
O=C(O)c1ccc(N/N=C/c2ccc(C(F)(F)F)cc2)cc1	-	-	-	-	-	-
Cc1c(Cl)cccc1NC(=S)NCCc1ccccc1	.	.	-	.	.	.
CCCCc1ccc(NC(=S)NCC2CCCO2)cc1 (configuration not stated)	-[0.397 µM]	12.6µM	-	-	-	-
Clc1cccc(-c2nc3ccc(Cl)cn3c2Cc2ccccc2)c1	16µM	-	-	-	.	-
Cn1cc(C(CO)Cc2ccccc2)c2ccccc21 (configuration not stated)	?	-	-	-	-	18µM
Cc1[nH]n(-c2ccccc2)c(=O)c1/C=N/O	-	-	-	-	-	-
CC(C)OCCCNC(=S)NC1CCCC1	.	.	-	.	.	.
Fc1cccc(C=Nc2cccc3c(N=Cc4cccc(F)c4)cccc23)c1	.	.	-	.	.	.
SMILES	TDP-43 yeast inh	Abeta rescue	LDHA block	FUS suppressor	mIDH1 inhibitor	aSyn yeast inh
CCC(=O)c1ccccc1OCCN1CCN(Cc2ccccc2)CC1	-	-	-34	-	-	-
Cc1ccc(NS(=O)(=O)c2ccc(N/N=C/c3cc(C)ccc3C)c([N+](=O)[O-])c2)c(C)c1	.	.	-	.	.	.
CCC(=O)N1c2ccc(S(=O)(=O)N3CCN(c4ccccc4Cl)CC3)cc2CC1C (configuration not stated)	35µM	-	-	?	-	-
COc1ccc2sc(-c3ccc(N(C)C)cc3)c(C#CCCO)c2c1	35µM	-	-	?	-	-
COCCN=C1NN=C(c2cc(C)n(CC3CCCO3)c2C)CS1 (configuration not stated)	-	-	-	35µM	-	-
Cc1cc(NC(=O)c2cc(-c3ccncc3)nc3ccccc23)ccc1Br	18µM	-	-	.	-	-
CC(=O)c1c(N2CCOCC2)nc2ccc(Br)cc2c1-c1ccccc1	14µM	-	-	-	-	-
COc1cc(C=O)ccc1OCc1ccccc1Br	11.2µM	-	-	.	-	-
Cc1csc2c(N3CCN(C(=S)Nc4ccc(C(F)(F)F)cc4)CC3)ncnc12	-	-	-	-	-	-
COc1ccc(C(=O)Nc2ccccc2N2CCCCC2)cc1[N+](=O)[O-]	18µM	-	-	-	-	-
CC(C(=O)Nc1ccc2c(c1)OCO2)N(C)CC(=O)Nc1ccccc1Cl (configuration not stated)	-	-	-	-	-	-
O=C(NC(=S)NNC(=O)c1cnccn1)c1ccc(F)cc1	-	-	-	-	-	11.2µM
Cc1ccc(NS(=O)(=O)c2ccc(-c3cnc(C4CC4)o3)cc2)c(C)c1	28µM	.	-	?	-	?
CCn1c(SCC(=O)c2ccc(Br)s2)nnc1-c1ccc(OC)cc1	.	.	-	.	.	.
O=C(CSCC(=O)N1CCCCC1)Nc1nc(-c2cccs2)cs1	32µM	-	-	-	-	-
Cc1cccc(N2CC(C(=O)Nc3nnc(SCc4ccccn4)s3)CC2=O)c1 (configuration not stated)	-	-	-	17.8µM	-	-
O=C(COC(=O)C1CCCCC1)Nc1ccccc1OC(F)F	13µM	-	-	-	-	-
O=C(NC1CCCCC1)c1cc(-c2ccccc2)nc2ccccc12	.	.	-	.	.	.
COc1ccc(C)cc1NC(=O)c1cc(-c2ccc(C)o2)nc2ccccc12	.	.	-	.	.	.
Cc1cccc(OCCn2c(=O)n(C)c3ccccc32)c1	?	-	-	-	-	22.4µM
S=c1nn[nH]n1C12CC3CC(CC(C3)C1)C2	7.9µM	-	-	-	-	-
CN(c1ccccc1)S(=O)(=O)c1ccc(NC(=S)NC(=O)C2CC2)cc1	17.8µM	-	-	-	-	-
CCOC(=O)CN1C(=O)S/C(=C/c2ccc(C)o2)C1=O	13µM	-	-	-	-	-
O=C(OCn1nnc2ccccc2c1=O)c1ccc2ncsc2c1	11.2µM	-	-	-	-	?
Cn1nccc1-c1coc2c(C(=O)NCc3ccccc3)cccc12	3.55µM	-	-	-	.	-
SMILES	TDP-43 yeast inh	Abeta rescue	LDHA block	FUS suppressor	mIDH1 inhibitor	aSyn yeast inh
COc1ccc(NC(=O)Nc2cccc3c2O[C@H](CN(C)C(=O)Nc2ccc(OC)cc2)[C@@H](C)CN([C@H](C)CO)C3=O)cc1	-	-	-	32µM	-	-
O=C(NC(=S)NCCN1CCOCC1)c1ccc(F)cc1	-	-	-	.	-	-
Cc1ccc(C(=O)NCCc2csc(-c3cccc(F)c3)n2)cc1C	-	-	-	-	-	.
CC(C)c1nnc2ccc(SCC(=O)O)nn12	.	.	-	.	.	.
O=C(O)c1ccc(NCCC2=CCCCC2)c([N+](=O)[O-])c1	15.8µM	-	-	-	-	-
CC(=O)Nc1ccc(NC(=O)CC2Sc3ccc(C(F)(F)F)cc3NC2=O)cc1 (configuration not stated)	.	.	-	.	.	.
